Where “and” joins values, the source holds several entries; their conditions need not be identical. Equal entries are not always repeated. Where a structure was tested more than once in an assay, its records may differ in their call. Calls of active or inactive are those of the source. How the source made its calls: active means hit-call score of the fitted dose curve at least 0.9, where 1 is the maximum; inactive means score below 0.9.
How the values were obtained:
[1] = ATG_M_32_CIS: Attagene CIS-FACTORIAL HepG2 Assay for M32 Transcription Factor (Internal Marker) (AID 2282949); conditions: HepG2 Attagene cis-factorial M32 reporter, mRNA; actives raise or lower the signal;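 further: background control marker of the multiplexed CIS panel rather than a real target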
How it was run: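 Following 24 h chemical exposure of HepG2 cells transiently expressing cis-promoter reporter constructs, reporter transcript levels were determined by RT-PCR with fluorescent labelling and capillary electrophoresis, then fitted bidirectionally against DMSO.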

[2] = biological target: Hypoxia-inducible factor 1-alpha (Homo sapiens) (UniProt Q16665); experiment: ATG_HIF1a_CIS: Attagene CIS-FACTORIAL HepG2 Assay for human Hypoxia Inducible Factor 1 (HIF1A) (AID 2282951); conditions: HepG2 Attagene cis-factorial HIF1a reporter transcription; actives raise or lower the signal
Sequence of Hypoxia-inducible factor 1-alpha (Homo sapiens) (Q16665 whole entry, looked up): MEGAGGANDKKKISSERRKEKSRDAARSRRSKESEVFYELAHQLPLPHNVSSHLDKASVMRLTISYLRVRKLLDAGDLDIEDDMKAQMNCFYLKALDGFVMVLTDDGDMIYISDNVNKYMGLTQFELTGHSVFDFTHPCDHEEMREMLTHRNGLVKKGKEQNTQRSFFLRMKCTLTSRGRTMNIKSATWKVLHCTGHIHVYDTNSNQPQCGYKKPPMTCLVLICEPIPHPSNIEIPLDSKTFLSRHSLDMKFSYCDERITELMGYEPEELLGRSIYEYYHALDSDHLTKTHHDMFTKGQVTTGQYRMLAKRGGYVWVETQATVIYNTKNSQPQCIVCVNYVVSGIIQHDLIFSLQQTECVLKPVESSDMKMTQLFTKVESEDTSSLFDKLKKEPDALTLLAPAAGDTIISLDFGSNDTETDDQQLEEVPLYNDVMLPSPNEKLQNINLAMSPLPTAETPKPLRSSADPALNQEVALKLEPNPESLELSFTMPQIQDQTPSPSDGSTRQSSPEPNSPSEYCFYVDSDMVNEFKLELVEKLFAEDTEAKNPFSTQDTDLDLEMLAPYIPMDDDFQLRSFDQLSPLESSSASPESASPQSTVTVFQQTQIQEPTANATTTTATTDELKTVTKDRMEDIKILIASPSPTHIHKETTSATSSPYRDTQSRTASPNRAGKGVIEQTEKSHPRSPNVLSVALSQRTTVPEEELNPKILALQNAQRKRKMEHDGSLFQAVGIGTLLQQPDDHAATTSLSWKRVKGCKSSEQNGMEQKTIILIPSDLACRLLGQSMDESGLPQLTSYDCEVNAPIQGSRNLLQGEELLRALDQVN
How it was run: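 RT-PCR/capillary electrophoresis fluorescence readout of reporter transcripts from endogenous-TF-driven cis elements in transfected HepG2 cells, 24 h exposure; activity fitted in both directions against DMSO controls.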

[3] = biological target: Hepatocyte nuclear factor 6 (Homo sapiens) (UniProt Q9UBC0); experiment: ATG_HNF6_CIS: Attagene CIS-FACTORIAL HepG2 Assay for human Hepatocyte Nuclear Factor 6 (HNF6) (AID 2282952); conditions: HepG2 Attagene cis-factorial HNF6 reporter transcription; actives raise or lower the signal
Sequence of Hepatocyte nuclear factor 6 (Homo sapiens) (Q9UBC0 whole entry, looked up, the tested form may be a part): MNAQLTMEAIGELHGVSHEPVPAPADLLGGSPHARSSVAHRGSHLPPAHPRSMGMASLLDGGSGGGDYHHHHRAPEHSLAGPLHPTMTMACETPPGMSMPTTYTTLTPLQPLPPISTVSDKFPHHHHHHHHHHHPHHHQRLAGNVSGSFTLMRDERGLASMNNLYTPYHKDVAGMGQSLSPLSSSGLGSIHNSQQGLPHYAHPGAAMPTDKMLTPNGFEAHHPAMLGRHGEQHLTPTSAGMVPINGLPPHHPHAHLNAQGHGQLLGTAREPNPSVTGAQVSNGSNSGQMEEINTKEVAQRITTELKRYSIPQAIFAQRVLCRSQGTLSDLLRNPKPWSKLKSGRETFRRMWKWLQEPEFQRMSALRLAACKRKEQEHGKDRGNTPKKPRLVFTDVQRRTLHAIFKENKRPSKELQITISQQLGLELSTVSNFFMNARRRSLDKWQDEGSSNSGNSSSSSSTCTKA
How it was run: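 Reporter mRNA induction or loss in HepG2 after 24 h exposure; transient cis-MRTU transfection; fragments quantified by capillary electrophoresis; bidirectional analysis, DMSO as negative control.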

[4] = biological target: Heat shock factor protein 1 (Homo sapiens) (UniProt Q00613); experiment: ATG_HSE_CIS: Attagene CIS-FACTORIAL HepG2 Assay for human Heat Shock Transcription Factor 1 (HSE) (AID 2282953); conditions: HepG2 HSE cis-reporter, Attagene RNA transcription; actives raise or lower the signal
Sequence of Heat shock factor protein 1 (Homo sapiens) (Q00613 whole entry, looked up): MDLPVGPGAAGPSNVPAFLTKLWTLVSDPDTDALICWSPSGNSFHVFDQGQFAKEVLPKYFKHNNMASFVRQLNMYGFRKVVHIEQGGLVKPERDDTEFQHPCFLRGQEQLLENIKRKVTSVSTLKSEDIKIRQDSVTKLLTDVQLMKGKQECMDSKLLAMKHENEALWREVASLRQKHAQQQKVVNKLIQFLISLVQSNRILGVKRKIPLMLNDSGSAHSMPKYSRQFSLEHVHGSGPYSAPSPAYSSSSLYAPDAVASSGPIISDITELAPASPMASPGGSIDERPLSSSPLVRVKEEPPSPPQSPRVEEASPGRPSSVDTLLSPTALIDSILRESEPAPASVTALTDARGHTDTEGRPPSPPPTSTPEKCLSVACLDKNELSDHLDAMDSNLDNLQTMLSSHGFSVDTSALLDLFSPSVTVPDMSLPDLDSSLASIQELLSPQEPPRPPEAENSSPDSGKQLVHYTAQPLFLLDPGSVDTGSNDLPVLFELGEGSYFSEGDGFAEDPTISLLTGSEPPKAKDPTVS
How it was run: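 HepG2, transient MRTU transfection, cis-promoter reporters (endogenous TF activity). 24 h compound. RNA → oligo(dT) RT → PCR → 6-FAM primer extension → HpaI cut → CE. Bidirectional fit vs DMSO.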

[5] = ATG_MRE_CIS: Attagene CIS-FACTORIAL HepG2 Assay for human Metal Responsive Element (MRE) (AID 2282954); conditions: HepG2 MRE cis-reporter transcription, Attagene multiplex; actives raise or lower the signal
How it was run: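 HepG2 cells transiently transfected with multiple cis-element reporter units measure endogenous MTF1-driven transcription. After 24 h compound exposure, reporter mRNA is quantified by RT-PCR with 6-FAM labelling, HpaI digestion and capillary electrophoresis; bidirectional fits versus DMSO.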

[6] = ATG_PBREM_CIS: Attagene CIS-FACTORIAL HepG2 Assay for human Phenobarbital-responsive Enhancer Module (PBREM) (AID 2282955); conditions: HepG2 PBREM cis-reporter, Attagene multiplexed transcription; actives raise or lower the signal
How it was run: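 Reporter mRNA read by RT-PCR, 6-FAM primer extension, HpaI digestion and capillary electrophoresis. Transfected HepG2 cells, 24 h compound exposure. Gain or loss of signal fitted bidirectionally relative to DMSO baseline.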

[7] = biological target: Paired box protein Pax-6 (Homo sapiens) (UniProt P26367); experiment: ATG_Pax6_CIS: Attagene CIS-FACTORIAL HepG2 Assay for human Paired Box 6 (PAX6) (AID 2282956); conditions: HepG2 CIS-FACTORIAL PAX6 reporter transcription, RNA readout; actives raise or lower the signal
Sequence of Paired box protein Pax-6 (Homo sapiens) (P26367 whole entry, looked up): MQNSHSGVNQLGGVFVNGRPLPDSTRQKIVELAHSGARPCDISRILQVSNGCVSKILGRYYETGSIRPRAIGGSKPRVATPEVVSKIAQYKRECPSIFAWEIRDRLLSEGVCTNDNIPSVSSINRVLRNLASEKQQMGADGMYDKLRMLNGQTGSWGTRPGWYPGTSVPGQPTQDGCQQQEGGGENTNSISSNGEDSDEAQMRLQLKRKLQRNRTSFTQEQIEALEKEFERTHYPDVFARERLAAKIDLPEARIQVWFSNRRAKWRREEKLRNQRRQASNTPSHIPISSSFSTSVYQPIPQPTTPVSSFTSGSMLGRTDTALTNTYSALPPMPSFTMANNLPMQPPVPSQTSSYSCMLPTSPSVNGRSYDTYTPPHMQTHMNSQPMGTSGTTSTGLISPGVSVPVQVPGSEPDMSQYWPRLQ
How it was run: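 HepG2 cells transiently transfected with cis-promoter-driven multiplexed reporter units sensing endogenous transcription factor activity; 24 h chemical exposure. Reporter mRNA quantified by RT-PCR, 6-FAM labelling, HpaI digestion and capillary electrophoresis; bidirectional fit versus DMSO baseline.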

[8] = ATG_PPRE_CIS: Attagene CIS-FACTORIAL HepG2 Assay for human Peroxisome Proliferator-activated Response Element (PPRE) (AID 2282958); conditions: HepG2 PPRE cis-element reporter, Attagene transcription factor profiling; actives raise or lower the signal
How it was run: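 Read-out: fluorescent reporter mRNA fragments resolved by capillary electrophoresis after RT-PCR. HepG2 cells carried transiently transfected PPRE-driven cis reporter constructs and were dosed for 24 h; gain or loss of signal fitted relative to DMSO.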

[9] = ATG_PXRE_CIS: Attagene CIS-FACTORIAL HepG2 Assay for human Pregnane X Receptor Element (PXRE) (AID 2282957); conditions: HepG2 Attagene CIS-FACTORIAL PXRE reporter, mRNA; actives raise or lower the signal
How it was run: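 Transiently transfected HepG2 cells were dosed and incubated for 24 h. RNA was then isolated, DNase-treated, reverse-transcribed and reporter sequences amplified. Labeled, HpaI-digested fragments were quantified by capillary electrophoresis against DMSO.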

Measured: AC50

Nc1ccn([C@@H]2O[C@H](CO)[C@@H](O)C2O)c(=O)n1 (stereo partly drawn)
not listed: [9]
inactive: all other assays above

O=S(=O)(O)c1ccccc1
inactive: [1] | [2] | [3] | [4] | [5] | [7] | [8]
active: [8] 57.9 µM

CC1=CC(=O)c2ccccc2C1=O
active: [9] 11.1 µM
inactive: all other assays above

CCN(CCC#N)c1ccccc1
active: [9] 39.6 µM
inactive: all other assays above

Cn1sccc1=O
active: [4] 161 µM | [5] 163 µM | [7] 159 µM | [9] 142 µM
inactive: all other assays above

Cc1ccc(C(=O)c2ccccc2)cc1
active: [9] 30.4 µM
not listed: [5]
inactive: all other assays above

c1ccc2c(c1)CCC2
active: [2] 36.5 µM
inactive: all other assays above

Cc1ccc(C)c(S(=O)(=O)O)c1
not listed: [9]
inactive: all other assays above

FC(F)(F)C1(F)C(F)(F)C(F)(F)C(F)(F)C(F)(C(F)(F)F)C1(F)F (stereo not drawn)
inactive: all assays above

Cc1[nH]nc2c1N=C(c1ccccc1Cl)c1cc([N+](=O)[O-])ccc1N2
not listed: [5] | [8] | [9]
inactive: all other assays above

CC(C)[C@@H]1CC[C@@H](C)C[C@H]1O
not listed: [4] | [5]
inactive: all other assays above

O=C(OC(=O)C(F)(F)C(F)(F)F)C(F)(F)C(F)(F)F
inactive: all assays above

FC(OC(F)(F)C(F)(F)C(F)(F)F)C(F)(F)F (stereo not drawn)
not listed: [5]
inactive: all other assays above

O=C(O)c1cccc(C(=O)O)n1
inactive: all assays above

CC1CCC(CO)CC1 (stereo not drawn)
not listed: [8] | [9]
inactive: all other assays above

c1cc[nH]c1
not listed: [9]
inactive: all other assays above

OCCN1CN(CCO)CN(CCO)C1
active: [4] 178 µM | [7] 173 µM | [9] 30 µM
not listed: [5]
inactive: all other assays above

CCC(=O)C=Cc1ccc(OC)cc1
inactive: [1] | [6] | [7] | [8]
active: [2] 62.7 µM | [3] 124 µM | [4] 145 µM

C[C@]12CC[C@@H]3c4ccc(O)cc4CC[C@H]3[C@@H]1CC[C@@H]2OC(=O)CCC1CCCC1
active: [1] 164 µM | [3] 125 µM | [9] 3.89 µM | [8] 100 µM
inactive: all other assays above

CCOCCOCC
inactive: all assays above

O=C(Nc1cccc([N+](=O)[O-])c1)c1cc2ccccc2cc1O
active: [6] 3.64 µM | [8] 4.22 µM
not listed: [9]
inactive: all other assays above

c1cc2cccc3c4cccc5cccc(c(c1)c23)c54
inactive: all assays above

O=c1cc(-c2ccccc2)oc2ccc3ccccc3c12
active: [9] 1.08 µM and 2.24 µM
inactive: all other assays above

C=COC(=O)C(C)(C)CCCCCC
active: [2] 130 µM | [9] 27.9 µM
inactive: all other assays above

CCO[Si](C)(C)OCC
not listed: [5]
inactive: all other assays above

COCN(COC)c1nc(N(COC)COC)nc(N(COC)COC)n1
active: [9] 45.3 µM
not listed: [5]
inactive: all other assays above

CCCCCCCC(OC)OC
not listed: [9]
inactive: all other assays above

CCc1cccc(CC)c1N(COC)C(=O)CS(=O)(=O)O
active: [6] 8.56 µM | [9] 3.8 µM
inactive: all other assays above

CC(C)CCOCCC(C)C
not listed: [5] | [9]
inactive: all other assays above

NC(C(F)(F)F)C(F)(F)F
inactive: all assays above

O=C(O)CCC(F)(F)C(F)(F)C(F)(F)C(F)(F)C(F)(F)C(F)(F)F
not listed: [9]
inactive: all other assays above

Oc1c(Cl)cc(Cl)cc1Sc1cc(Cl)cc(Cl)c1O
active: [4] 18.3 µM | [8] 1.52 µM
not listed: [5] | [9]
inactive: all other assays above

Cc1cncc(C)c1
inactive: all assays above

Cc1ccc(S(=O)(=O)O)cc1
inactive: [1] | [2] | [3] | [7] | [9]
active: [9] 26.3 µM

— PubChem BioAssay (EPA / NIEHS)
